# Laboratory results taken from paper PMC11062922 (Nature Chemical Biology, 2023).
# Read-outs that look alike come from different tables or passages of the source.
# Key:
# Design in all cases: species or system human, MV4-11 + K-562 + COLO205 + SK-N-BE2 + OVCAR-8
# ABL2 = details: read-out: apparent Kd, n = 1
# AURKB = details: read-out: apparent Kd, n = 1
# BTK = details: read-out: apparent Kd, n = 1
# EPHB1 = details: read-out: apparent Kd, n = 1
# LCK = details: read-out: apparent Kd, n = 1
# NUAK2 = details: read-out: apparent Kd, n = 1
# PAK6 = details: read-out: apparent Kd; compound concentrations:100 nM and 1000 nM (sheet 'Samples'); n = 1
# RPS6KA3 = details: read-out: apparent Kd, n = 1
# RPS6KB1 = details: read-out: apparent Kd, n = 1
# BUB1 = details: read-out: apparent Kd, n = 1
# MAP3K11 = details: read-out: apparent Kd, n = 1
# MARK2 = details: read-out: apparent Kd, n = 1
# MAPK14 = details: read-out: apparent Kd, n = 1
# ACVR1B = details: read-out: apparent Kd, n = 1
# CDC42BPB = details: read-out: apparent Kd; compound concentrations: 100 nM and 1000 nM (sheet 'Samples'), CATDS: 4.0403129227197304E-3; n = 1
# CDK2 = details: read-out: apparent Kd, compound concentrations: 100 nM and 1000 nM (sheet 'Samples'), n = 1
# PIK3CD = details: read-out: apparent Kd; compound concentrations: 100 nM and 1000 nM (sheet 'Samples'), CATDS: 4.6666042012861897E-2; n = 1
# PKN2 = details: read-out: apparent Kd, n = 1
# PRKCA = details: read-out: apparent Kd, n = 1
# TTK = details: read-out: apparent Kd; compound concentrations: 100 nM and 1000 nM (sheet 'Samples'), CATDS: 3.8760622756019202E-3; n = 1
# [1] = compound concentrations:100 nM and 1000 nM (sheet 'Samples')
smiles,measurement,setting,value
CN1C[C@@H]2Cn3c(c(C4=C(c5cn(C)c6ccccc56)C(=O)NC4=O)c4ccccc43)C[C@H]2C1.Cl [RO0320234-001],potency estimated from few doses,ABL2; [1],5.56 nM
same,potency estimated from few doses,AURKB; [1],444 nM
same,potency estimated from few doses,BTK; [1],86.7 nM
same,potency estimated from few doses,EPHB1; [1],10.4 nM
same,potency estimated from few doses,LCK; [1],134 nM
same,potency estimated from few doses,NUAK2; [1],843 nM
same,potency estimated from few doses,PAK6,111 nM
same,potency estimated from few doses,RPS6KA3; [1],2100 nM
same,potency estimated from few doses,RPS6KB1; [1],86.4 nM
O=C1NC(=O)C(N2CCc3ccccc32)=C1c1ccccc1Cl [SB-373598],potency estimated from few doses,ABL2; [1],329 nM
same,potency estimated from few doses,AURKB; [1],466 nM
same,potency estimated from few doses,BTK; [1],124 nM
same,potency estimated from few doses,BUB1; [1],1690 nM
same,potency estimated from few doses,EPHB1; [1],373 nM
same,potency estimated from few doses,LCK; [1],138 nM
same,potency estimated from few doses,MAP3K11; [1],1040 nM
same,potency estimated from few doses,MARK2; [1],1350 nM
same,potency estimated from few doses,NUAK2; [1],780 nM
same,potency estimated from few doses,PAK6,419 nM
same,potency estimated from few doses,RPS6KA3; [1],966 nM
Cl.NCc1ccc(-c2nc(-c3ccc(Cl)c(O)c3)c(-c3ccncc3)[nH]2)cc1 [SB-476429-A],potency estimated from few doses,BUB1; [1],2020 nM
same,potency estimated from few doses,MAPK14; [1],113 nM
Cn1ncc2c(N)ncnc21 [SKF-18267],potency estimated from few doses,"ABL2; compound concentrations: 100 nM and 1000 nM (sheet 'Samples'), CATDS: 5.0197498438992799E-3",808 nM
same,potency estimated from few doses,"ACVR1B; compound concentrations: 100 nM and 1000 nM (sheet 'Samples'), CATDS: 5.9618595467290699E-3",587 nM
same,potency estimated from few doses,"AURKB; compound concentrations: 100 nM and 1000 nM (sheet 'Samples'), CATDS: 5.1927798123429401E-3",756 nM
same,potency estimated from few doses,"BTK; compound concentrations: 100 nM and 1000 nM (sheet 'Samples'), CATDS: 5.3280284172791698E-3",720 nM
same,potency estimated from few doses,"BUB1; compound concentrations: 100 nM and 1000 nM (sheet 'Samples'), CATDS: 3.8134095637251098E-3",1510 nM
same,potency estimated from few doses,CDC42BPB,1300 nM
same,potency estimated from few doses,CDK2; CATDS: 5.1697348126272004E-3,762 nM
same,potency estimated from few doses,"EPHB1; compound concentrations: 100 nM and 1000 nM (sheet 'Samples'), CATDS: 5.0582838235080502E-3",796 nM
same,potency estimated from few doses,"MAP3K11; compound concentrations: 100 nM and 1000 nM (sheet 'Samples'), CATDS: 4.0610212954189503E-3",1290 nM
same,potency estimated from few doses,"MAPK14; compound concentrations: 100 nM and 1000 nM (sheet 'Samples'), CATDS: 5.3577076045461004E-3",712 nM
same,potency estimated from few doses,"MARK2; compound concentrations: 100 nM and 1000 nM (sheet 'Samples'), CATDS: 3.8405596428901902E-3",1490 nM
same,potency estimated from few doses,PIK3CD,40.8 nM
same,potency estimated from few doses,"PKN2; compound concentrations: 100 nM and 1000 nM (sheet 'Samples'), CATDS: 4.0047157593236004E-3",1330 nM
same,potency estimated from few doses,"PRKCA; compound concentrations: 100 nM and 1000 nM (sheet 'Samples'), CATDS: 3.58231732022705E-3",1810 nM
same,potency estimated from few doses,"RPS6KA3; compound concentrations: 100 nM and 1000 nM (sheet 'Samples'), CATDS: 4.3523145160936898E-3",1090 nM
same,potency estimated from few doses,"RPS6KB1; compound concentrations: 100 nM and 1000 nM (sheet 'Samples'), CATDS: 4.5805386510862304E-3",976 nM
same,potency estimated from few doses,TTK,1450 nM
CCOc1nccc2c1nc(-c1nonc1N)n2CC [SB-737198],potency estimated from few doses,"PKN2; compound concentrations: 100 nM and 1000 nM (sheet 'Samples'), CATDS: 0.50424526517456403",231 nM
same,potency estimated from few doses,"RPS6KB1; compound concentrations: 100 nM and 1000 nM (sheet 'Samples'), CATDS: 0.20646016989107699",1320 nM
COc1ccc(Nc2ncc(C#N)c(Nc3ccccc3C(N)=O)n2)cc1N1CCN(C)CC1.Cl [GSK1558669A],potency estimated from few doses,"ABL2; compound concentrations: 100 nM and 1000 nM (sheet 'Samples'), CATDS: 8.4087803089845196E-3",334 nM
same,potency estimated from few doses,"AURKB; compound concentrations: 100 nM and 1000 nM (sheet 'Samples'), CATDS: 1.8083134151289901E-2",45.1 nM
same,potency estimated from few doses,"BTK; compound concentrations: 100 nM and 1000 nM (sheet 'Samples'), CATDS: 6.7250041234510503E-3",871 nM
same,potency estimated from few doses,"BUB1; compound concentrations: 100 nM and 1000 nM (sheet 'Samples'), CATDS: 6.2718506729186104E-3",1300 nM
same,potency estimated from few doses,CDK2; CATDS: 7.0892729990410901E-3,671 nM
same,potency estimated from few doses,"LCK; compound concentrations: 100 nM and 1000 nM (sheet 'Samples'), CATDS: 1.44418733031309E-2",72.7 nM
same,potency estimated from few doses,"MAP3K11; compound concentrations: 100 nM and 1000 nM (sheet 'Samples'), CATDS: 2.8050644020512099E-2",20.5 nM
same,potency estimated from few doses,"MARK2; compound concentrations: 100 nM and 1000 nM (sheet 'Samples'), CATDS: 8.7535455285316904E-3",289 nM
same,potency estimated from few doses,"NUAK2; compound concentrations: 100 nM and 1000 nM (sheet 'Samples'), CATDS: 2.1181549202491899E-2",33.3 nM
same,potency estimated from few doses,"PRKCA; compound concentrations: 100 nM and 1000 nM (sheet 'Samples'), CATDS: 6.3313527827085804E-3",1220 nM
same,potency estimated from few doses,"RPS6KA3; compound concentrations: 100 nM and 1000 nM (sheet 'Samples'), CATDS: 1.2141837427484699E-2",110 nM
same,potency estimated from few doses,"RPS6KB1; compound concentrations: 100 nM and 1000 nM (sheet 'Samples'), CATDS: 6.0370811384274602E-3",1680 nM
CCOC(=O)N1CCC(n2cnc(-c3ccc(F)cc3)c2-c2ccnc(N)n2)CC1 [SB-219952],potency estimated from few doses,"ABL2; compound concentrations: 100 nM and 1000 nM (sheet 'Samples'), CATDS: 1.2118968768927599E-2",552 nM
same,potency estimated from few doses,"BTK; compound concentrations: 100 nM and 1000 nM (sheet 'Samples'), CATDS: 1.0743585683712699E-2",726 nM
same,potency estimated from few doses,"BUB1; compound concentrations: 100 nM and 1000 nM (sheet 'Samples'), CATDS: 8.9704944978388403E-3",1170 nM
same,potency estimated from few doses,"EPHB1; compound concentrations: 100 nM and 1000 nM (sheet 'Samples'), CATDS: 1.10661154917942E-2",677 nM
same,potency estimated from few doses,"LCK; compound concentrations: 100 nM and 1000 nM (sheet 'Samples'), CATDS: 1.05022707080212E-2",767 nM
same,potency estimated from few doses,"MAP3K11; compound concentrations: 100 nM and 1000 nM (sheet 'Samples'), CATDS: 1.0131438391308501E-2",838 nM
same,potency estimated from few doses,"MAPK14; compound concentrations: 100 nM and 1000 nM (sheet 'Samples'), CATDS: 3.3048485919856201E-2",97.1 nM
same,potency estimated from few doses,"MARK2; compound concentrations: 100 nM and 1000 nM (sheet 'Samples'), CATDS: 9.1119285329163396E-3",1120 nM
same,potency estimated from few doses,"RPS6KA3; compound concentrations: 100 nM and 1000 nM (sheet 'Samples'), CATDS: 7.9232054284878294E-3",1760 nM
Cc1ccc(Nc2ccnc(Nc3ccc4c(c3)CS(=O)(=O)C4)n2)cc1O.Cl [GW579362A],potency estimated from few doses,"ABL2; compound concentrations: 100 nM and 1000 nM (sheet 'Samples'), CATDS: 4.4791805431594098E-2",448 nM
same,potency estimated from few doses,"MAP3K11; compound concentrations: 100 nM and 1000 nM (sheet 'Samples'), CATDS: 2.6959638591647499E-2",1770 nM
same,potency estimated from few doses,"MAPK14; compound concentrations: 100 nM and 1000 nM (sheet 'Samples'), CATDS: 2.9505107428945899E-2",1290 nM
COc1cccc2c(-c3ccncc3)c(-c3ccc(F)cc3)nn12 [GW468513X],potency estimated from few doses,"ACVR1B; compound concentrations: 100 nM and 1000 nM (sheet 'Samples'), CATDS: 0.110012792882782",83.3 nM
same,potency estimated from few doses,"BUB1; compound concentrations: 100 nM and 1000 nM (sheet 'Samples'), CATDS: 4.5362878745682803E-2",739 nM
same,potency estimated from few doses,"MAPK14; compound concentrations: 100 nM and 1000 nM (sheet 'Samples'), CATDS: 0.16592681304069401",42.8 nM
Cl.ON=C1CCc2cc(-c3nc(C4CCNCC4)[nH]c3-c3ccncc3)ccc21 [SB-614067-R],potency estimated from few doses,ACVR1B; [1],846 nM
same,potency estimated from few doses,MAPK14; [1],1160 nM
CCn1c(-c2nonc2N)nc2c(C#CC(C)(C)O)nc(OCCN)cc21.CCn1c(-c2nonc2N)nc2c(C#CC(C)(C)O)nc(OCCN)cc21.Cl.Cl [GSK902056A],potency estimated from few doses,PKN2; [1],581 nM
Cc1cccc(Nc2nc(N[C@H]3CCCC[C@H]3N)ncc2C(N)=O)c1.Cl [GSK986310C],potency estimated from few doses,MAP3K11; [1],1800 nM
same,potency estimated from few doses,PRKCA; [1],1130 nM
